The nature of this assay: qHTS Assay for Identifying a Potential Treatment of Ataxia-Telangiectasia: Secondary assay (no NCS) SAR for Probe. The note with it: F2112 A-T fibroblasts, pKAP1 AlphaLISA; series mostly up to 76.9 µM. The text has this: NIH Chemical Genomics Center [NCGC] NIH Molecular Libraries Probe Centers Network [MLPCN] MLPCN Grant: MH089030-01 Assay Submitter (PI): Wei Zheng and Yosef Shiloh Ataxia-telangiectasia (A-T) is a devastating and progressive disease for which, there is no cure. Although A-T is a multisystem disease, it is stereotyped characterized by its neurological symptoms such as truncal ataxia, due to cerebellar cortical degeneration of the Purkinje and granule cells. Other symptoms of A-T are telangiectasias (dilated blood vessels), primary immunodeficiency, marked sensitivity to ionizing radiation (IR), chromosomal instability and predisposition to cancer. The underlying genetic cause of A-T is null mutations in the ATM (A-T mutated) gene. ATM is a nuclear serine/threonine kinase that functions as a master regulator of the cellular responses to double strand breaks (DSBs) in the DNA. Upon activation by DSBs, ATM phosphorylates a plethora of downstream targets, including KAP-1 on Ser82452. […] To screen for small molecules that will compensate for the loss of ATM in cells derived from A-T patients, we monitored KAP-1 phosphorylation as a readout for ATM-like activity using an AlphaLISA assay. […]
qHTS Assay Protocol: Step,Parameter,Value,Description 1. […] Readout, EnVision, EnVision plate reader. […] EnVision protocol for 1536-well AlphaScreen read (30ms excitation, 100ms read), about 10 min/plate.

Data on one molecule can be found in PubChem BioAssay AID504361 (National Center for Advancing Translational Sciences (NCATS), 2011).

Inconclusive results are not listed. Active and inactive are the calls of the source. Calls follow the shape of the dose curve; as a rule, active = well fitted curve in the direction sought with a large enough effect; inconclusive = small, poorly fitted or top-dose-only effect, or effect the other way, or another doubt; inactive = no such curve, though single readings can be large or run the other way.

Take `CC(=O)c1c(O)c(C)c(O)c(Cc2c(O)c3c(c(C(=O)/C=C/c4ccccc4)c2O)OC(C)(C)C=C3)c1O`: the call was inactive.
